IL1B secr inh: inflammasome signaling inhibition, IL-1 beta readout; THP-1 LPS/ATP IL-1B secretion, AlphaLISA, 16 h; hits give low values; AID 743279; actives 4.7% (n = 360,000); activity change, % at 57.5 µM; in the data active means activity change below about -50%; inconclusive means mostly about -30% to -49%
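THP-1 cells pretreated 1 hr with compounds (up to 57.5 uM final), then stimulated with LPS (250 ng/mL final) plus ATP (1.25 mM final); secreted IL-1B measured by AlphaLISA after 16 hr, decreased signal indicating inhibition.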
TDP1 cell noCPT: qHTS for Inhibitors of human tyrosyl-DNA phosphodiesterase 1 (TDP1): qHTS in cells in absence of CPT; DT40 Tdp1-/- hTDP1 cells, no CPT, ATP luminescence, 48 h; Potency, µM (series often up to 46.2 µM), most hits filed as inhibitors; actives 15% (n = 420,000); further: nearly all actives have a fitted effect of over 55% in size
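Compound effects on proliferation are scored in DT40 Tdp1-/-;hTDP1 cells in the absence of CPT. ATP levels (CellTiter-Glo luminescence) are recorded after a ≥48 hr, 37 °C incubation.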
SW480 rereplic: induces DNA re-replication in SW480 colon adenocarcinoma cells. SW480 DNA re-replication, Hoechst DNA content imaging, 48 h. Potency, µM (series often up to 46.1 µM), most hits filed as activators. actives 1.8% (n = 340,000). AID 624297; further: nearly all actives have a fitted effect of over 55% in size
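DNA re-replication was detected as more nuclei of elevated Hoechst intensity after 48 hr exposure to compound (23 nL pinned per well of 250 cells).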
MCF10A rereplic: inducers of DNA re-replication in MCF 10A breast cells. MCF 10A DNA re-replication, Hoechst nuclear intensity, 48 h. Potency, µM (titrated, usually from 46.1 µM), actives largely listed as activators. actives 2.9% (n = 350,000). AID 624296; further: nearly all actives have a fitted effect of over 50% in size
TDP1 cell CPT: growth inhibition of DT40 Tdp1-/-;hTDP1 cells with camptothecin (screen for TDP1 inhibitors); chicken DT40 Tdp1-/-;hTDP1 cells + 20 nM CPT, ATP luminescence, 48 h; actives 12% (n = 420,000); Potency, µM (doses to about 46.2 µM), usual class: inhibitors; further: nearly all actives have a fitted effect of over 55% in size
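Cell growth measured by CellTiter-Glo luminescence after a minimum 48 h, 37 C compound exposure with 20 nM CPT in Tdp1-knockout DT40 cells stably expressing hTDP1, seeded 400/well; qHTS titration format.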
Chronic BCR inh: chronic active BCR signaling inhibition; ABC-DLBCL IkBa-CBG/CBR reporter, luminescence ratio, 4 h; Potency, µM (highest dose often 46.1 µM), usual class: inhibitors; actives 0.05% (n = 340,000); AID 493014; active means well fitted inhibition curve with a large enough effect in the signal ratio, with a control signal flat, not every such curve was filed as active; inconclusive means small, poorly fitted or top-dose-only effect, or effect the other way, or a change in a side signal; the % refers to the signal ratio
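Cell line TMD8 (human ABC DLBCL), stably expressing tet-inducible CBG68-IkBa fusion and CBR; IMDM/0.5% FBS; cpd up to 46 uM; dox induction, 4 h, 37C/5% CO2; dual luminescence; green/red ratio; MG132 control.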
A number is an active result; n = inactive; u = inconclusive; x = no result given; [ ] = another dose, or the depositor's remark. Hits are enriched below; roughly 19% of the tested compounds scored in any of these assays. Unless noted, the call rests on the fitted dose curve; in most records, active means well fitted curve in the direction sought with a large enough effect; inconclusive means small, poorly fitted or top-dose-only effect, or another doubt; inactive means no such curve, though single readings can be large; an effect the other way counts as inactive or inconclusive.

SMILES	IL1B secr inh	TDP1 cell noCPT	SW480 rereplic	MCF10A rereplic	TDP1 cell CPT	Chronic BCR inh
Cc1ccc(NC(=O)c2nc(S(C)(=O)=O)ncc2N(Cc2ccco2)Cc2cccs2)c(C)c1	x	21µM	x	x	u	x
CN(CC(=O)NCc1ccc(F)cc1)CC(=O)Nc1ccc(Cl)c(C(F)(F)F)c1	-69.1	20.6µM	n	u	23.1µM	u
CC(=O)Nc1nc2[nH]ccc2c(=O)[nH]1	n	n	x	x	n	x
CCOc1ccc(C(=O)Nc2ccccc2CC)cc1[N+](=O)[O-]	n	n	n	u	n	n
O=C(N/N=C/c1ccc(Cl)cc1)c1cc(-c2cccnc2)nc2ccccc12	n	7.3µM	4.1µM	u	u	u
Nc1nc(SCC(=O)N2N=C(c3ccc(Cl)cc3)CC2c2ccco2)n[nH]1 (configuration not stated)	n	n	n	n	u	u
O=c1c2ccccc2nc(SCc2ccccc2)n1Cc1ccco1	n	u	n	n	n	u
Cc1sc2nc(COC(=O)c3c(F)cccc3F)[nH]c(=O)c2c1C	n	u	n	n	n	u
COc1ccc(CC(=O)Nc2nncs2)cc1OC	n	n	8.2µM	n	n	n
COC(=O)c1cc(NC(=O)CN(c2ccc(OC)cc2)S(=O)(=O)c2ccc(F)cc2)ccc1Cl	n	18µM	n	n	18µM	u
COc1ccc(CCCNC(=O)C2Cc3c(-c4cccc(C(C)=O)c4)ccnc3O2)cc1 (configuration not stated)	n	4.6µM	x	x	3.7µM	x
CC(=O)Nc1ccc(NC(=O)CSc2nc3ccccc3nc2N2CCOCC2)cc1	x	n	x	x	n	x
CC1CCN(CCCNC(=O)C2CCCN(c3ncnc4c3nc3n4CCCCC3)C2)CC1 (configuration not stated)	n	n	u	n	n	n
NC(=O)[C@H]1CC2(CC(c3cccc(NC(=O)CC(c4ccccc4)c4ccccc4)c3)=NO2)CN1C(=O)c1ccccc1C(=O)c1ccccc1 (some centres not stated)	n	u	n[9.22 µM]	u	13µM	n
COC(=O)[C@@]12CCCN1[C@H](c1ccc(-c3ccc(Cl)c(Cl)c3)cc1)[C@H]1C(=O)N(C)C(=O)[C@H]12	n	12µM	n[9.22 µM]	u	u	u
Cc1c(N=Cc2ccc(-c3ccc(Cl)cc3)o2)c(=O)n(-c2ccccc2)n1C	n	n	n	n	n	n
N#Cc1c[nH]n2c(NC3CCCC3)c(-c3ccc(Br)cc3)nc12	x	23µM	x	x	18µM	x
Brc1ccc(-c2nc3c4ccccc4ccn3c2Cc2ccccc2)cc1	n	8.2µM	x	x	16µM	x
c1ccc2oc(C3=NNC(=NC4CC4)SC3)cc2c1	n	u	u	12µM	u	u
CNC(=S)N/N=C/c1ccccc1OCC(=O)O	n	n	n	n	n	n
COc1ccc(C(=O)Oc2ccc(F)cc2C(=O)/C=C/c2ccc(OC)c(OC)c2)cc1	n	13µM	u	n	15µM	u
CC[C@H](C)[C@@H](CNC)NC[C@@H](Cc1ccc(O)cc1)NCC(C)(C)C	n	n	n	u	u	u
CCCS(=O)(=O)NCCc1cc2c(C)ccc(C)c2[nH]c1=O	n	n	n	n	n	n
COC(=O)c1cn(-c2ccccc2)nc1-c1ccc(OC)cc1	n	u	n	n	n	n
Cc1cc(C)c(S(=O)(=O)NCCc2cc3c(C)ccc(C)c3[nH]c2=O)c(C)c1	x	3.7µM	x	x	7.3µM	x
O=C(Nc1cccc(Cl)c1)c1cc2c(=O)[nH]c3ccccc3c2s1	x	n	x	x	n	x
C[C@H](CO)N1C[C@H](C)[C@@H](CN(C)S(=O)(=O)c2cn(C)cn2)Oc2ccc(NC(=O)NC3CCCCC3)cc2C1=O	n	n	n	n	n	n

Bioassay records from PubChem BioAssay.
